High-throughput results deposited in PubChem by several laboratories.
The list is not random: actives were taken first. Their share in the collection is about 4.8%.
STAT1 activator: activators of IFN-gamma induced STAT1 signaling; NIH 3T3 STAT1-luciferase reporter, luminescence; 100% = IFN-gamma alone, no compound; AID 932; hit rate 2.6% among 200,000; activation (% of control), % at 5.5 µM;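 active = activation above the screen-wide mean activation plus 3 SD, cut at about 130% in these data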;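 also: raw ratio to IFN-gamma control signal so 100% means no change and 0% no light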
Wee1 degr inh: blocks degradation of human Wee1 kinase; HeLa Luc-Wee1K328M stability, luciferase luminescence; 100% = proteasome inhibitor MG132 effect; reporter increase, % at 5 µM; hit rate 1.2% among 220,000; AID 1321;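 active = activation above the mean of all tested compounds plus 3 SD, set per screening run, cut at about 8.8% in these data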;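 also: cells exposed to compound for 20 h before luminescence read; 0% = DMSO alone and 100% = MG132 at 30 µM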
NF-kB expr up: compounds increasing NF-kB expression in human neuronal cells. NF-kB reporter expression; active compounds read high. fold change at 12.5 µM. hit rate 1.6% among 190,000; in the data active = fold change above about 3.3
Hsp70 activator: switches on Hsp70 transcription. HeLa Hsp70 promoter luciferase reporter, luminescence; scaled: vehicle 0, proteasome-inhibitor control 100%. activation, % at 10 µM. hit rate 0.04% among 200,000. AID 1203;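 active = activation above the mean across all tested compounds plus 3 SD, cutoff set per campaign, cut at about 5.5% in these data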;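 also: 100% = MG132 at 30 µM as the positive control and 0% = DMSO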
APP 5'UTR act: APP 5'UTR luciferase reporter activation. activation, % at 2 µM. hit rate 1% among 190,000. SH-SY5Y APP 5'UTR luciferase reporter, luminescence; zero percent = DMSO vehicle wells. AID 1276;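 active = activation above a set limit, based on mean plus 3 SD of controls, cut at about 140% in these data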
APP 5UTR inh: APP translation inhibition | AID 1285 | SH-SY5Y APP 5'UTR-luciferase reporter, luminescence | hit rate 0.82% among 190,000 | inhibition, % at 2 µM;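 active = inhibition above a set limit, derived from the sample mean plus 3 SD, cut at about 45% in these data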
Numbers without * were called inactive.

`O=C(CNS(=O)(=O)c1ccccc1)OCC(=O)c1cccc([N+](=O)[O-])c1` gave STAT1 activator 105, Wee1 degr inh -1, NF-kB expr up 1, Hsp70 activator 0, APP 5'UTR act -1 and APP 5UTR inh 1.
CC(C)CC(COCc1ccc(Cl)cc1)N1CCN(C(=O)c2cccc(C(F)(F)F)c2)CCC1=O (centres undefined) was read as STAT1 activator 95, Wee1 degr inh 0, NF-kB expr up 1.1, Hsp70 activator 0, APP 5'UTR act 13 and APP 5UTR inh -13.
`CS(=O)(=O)N(Cc1ccc(C(=O)NN=C2CCCC2)cc1)c1ccccc1` gave STAT1 activator 97, Wee1 degr inh 9.3*, NF-kB expr up 1.1, Hsp70 activator 0, APP 5'UTR act 1 and APP 5UTR inh -1.
Screening Cc1cccc(-n2nnnc2SC(C)C(=O)NCCC2=CCCCC2)c1 (centres undefined) returned STAT1 activator 104, Wee1 degr inh -1, NF-kB expr up 1.1, Hsp70 activator 0, APP 5'UTR act -12 and APP 5UTR inh 12.
`CCc1ccc(Nc2ncnc3nc[nH]c23)cc1` gave Wee1 degr inh -3.
O=C(Oc1ccccc1[N+](=O)[O-])c1cccnc1 was read as STAT1 activator 102, Wee1 degr inh -2, NF-kB expr up 1.4, Hsp70 activator 0, APP 5'UTR act 11 and APP 5UTR inh -11.
Clc1ccc(CN=C2Nc3ccccc3CS2)cc1 was read as STAT1 activator 126, Wee1 degr inh 8.8*, NF-kB expr up 4.8*, Hsp70 activator 0, APP 5'UTR act 115 and APP 5UTR inh -115.
`CCOc1ccc(-c2nc(-c3cccnc3)no2)cc1` gave STAT1 activator 140*, Wee1 degr inh -2, NF-kB expr up 6.8*, Hsp70 activator 0, APP 5'UTR act 129 and APP 5UTR inh -129.
`CC(C)CC(=O)NC(=S)Nc1sc2c(c1C(N)=O)CCC2` gave STAT1 activator 144*, Wee1 degr inh -4, NF-kB expr up 1.5, Hsp70 activator 0, APP 5'UTR act 55 and APP 5UTR inh -55.
For Oc1ccc(N2CCN(c3ncnc4sc5c(c34)CCC5)CC2)cc1 the results were STAT1 activator 85, Wee1 degr inh -4, NF-kB expr up 3.4*, Hsp70 activator 0, APP 5'UTR act 11 and APP 5UTR inh -11.
Screening Cc1ccc(N/C=C/C(=O)c2cccs2)cc1C returned STAT1 activator 50, Wee1 degr inh 2, NF-kB expr up 6.6*, Hsp70 activator 0, APP 5'UTR act 170* and APP 5UTR inh -170.
COc1ccc(N(CC(=O)Nc2cc(Cl)ccc2OC)S(=O)(=O)c2c(C)noc2C)cc1 was read as STAT1 activator 97, Wee1 degr inh 4, NF-kB expr up 1.1, Hsp70 activator 0, APP 5'UTR act -54 and APP 5UTR inh 54*.
For CCc1nn2cc(C(=O)c3cc(Cl)ccc3O)cnc2c1-c1ccc(F)cc1 the results were STAT1 activator 95, Wee1 degr inh 1, NF-kB expr up 1.1, Hsp70 activator 0, APP 5'UTR act -22 and APP 5UTR inh 22.
For CCc1ccc2nc(SCC(=O)Nc3nnc(C)s3)c(C)cc2c1 the results were STAT1 activator 100, Wee1 degr inh 3, NF-kB expr up 1, Hsp70 activator 0, APP 5'UTR act -41 and APP 5UTR inh 41.
COc1ccc(-c2ccnc(SCC(=O)Nc3ccccn3)n2)cc1 was read as STAT1 activator 101, Wee1 degr inh 2, NF-kB expr up 1.1, Hsp70 activator 0, APP 5'UTR act 0 and APP 5UTR inh 0.
For C/C(=N/OC(=O)c1c(-c2c(Cl)cccc2Cl)noc1C)c1cnccn1 the results were STAT1 activator 87, Wee1 degr inh -1, NF-kB expr up 1.6, Hsp70 activator 0, APP 5'UTR act -17 and APP 5UTR inh 17.
Cc1cc2cc(CN3C(=O)c4ccccc4C3=O)ccc2n1C was read as STAT1 activator 94, Wee1 degr inh 3, NF-kB expr up 1.1, Hsp70 activator 0, APP 5'UTR act 4 and APP 5UTR inh -4.
For O=C(COC(=O)c1cccs1)c1ccccc1 the results were STAT1 activator 131*, Wee1 degr inh 3, NF-kB expr up 4.6*, Hsp70 activator 0, APP 5'UTR act 55 and APP 5UTR inh -55.
Cc1cc(C)nc(-n2nc(C)c(Sc3ccc(F)cc3)c2N)n1 was read as STAT1 activator 131*, Wee1 degr inh 7, NF-kB expr up 3, Hsp70 activator 0, APP 5'UTR act 165* and APP 5UTR inh -165.
O=S1(=O)Nc2c(ccc3cccnc23)-c2ccccc21 was read as STAT1 activator 92, Wee1 degr inh 0, NF-kB expr up 0.18, Hsp70 activator 0, APP 5'UTR act -60 and APP 5UTR inh 60*.
